Measured values as given in paper PMC13494018.
Values without a mark were called inactive. The rule behind the calls is not given here.

Biological target: CD276, Q5ZPR3
Sequence (Q5ZPR3 whole entry): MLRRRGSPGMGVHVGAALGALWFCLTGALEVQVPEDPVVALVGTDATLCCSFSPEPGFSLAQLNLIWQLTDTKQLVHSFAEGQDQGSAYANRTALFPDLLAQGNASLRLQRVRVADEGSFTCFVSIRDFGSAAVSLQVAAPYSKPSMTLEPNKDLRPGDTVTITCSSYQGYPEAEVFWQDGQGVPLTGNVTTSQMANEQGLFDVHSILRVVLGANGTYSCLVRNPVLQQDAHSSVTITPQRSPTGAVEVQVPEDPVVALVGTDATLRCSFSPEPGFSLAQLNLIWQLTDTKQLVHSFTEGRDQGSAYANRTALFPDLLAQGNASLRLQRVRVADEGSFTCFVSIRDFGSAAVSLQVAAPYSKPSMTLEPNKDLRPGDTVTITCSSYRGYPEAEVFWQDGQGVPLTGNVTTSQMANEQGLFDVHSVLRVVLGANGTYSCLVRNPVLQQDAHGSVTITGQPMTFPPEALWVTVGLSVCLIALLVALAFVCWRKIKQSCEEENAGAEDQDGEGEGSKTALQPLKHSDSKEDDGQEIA

B1: design_391_ca6baf5d-2451-47ba-bffc-fc886679966a_2271_dldesign_0_cycle1_af2pred (protein)
chain: AAAEKEKEAEAKELFEKARKLAAEAAKLAVKAVGLSEEAYQLANEALQYAIEALEIVSAGEDLEKAKELLEKAQEKLKKATELVKKL
- binding in a display sort: not found

B2: design_486_d4f32670-1303-4d79-8413-1b14cb3eff50_135_dldesign_0_cycle1_af2pred (protein)
chain: EREEEVERRREEVVRAAELVAAIARAVGDEETARLAEEAKRLAEEGGEEGVERARELVREAMVRIAKRLAEKS
- binding in a display sort: not found

B3: design_486_d4f32670-1303-4d79-8413-1b14cb3eff50_1043_dldesign_0_cycle1_af2pred (protein)
chain: AAEKEAEAARLERLMQAYVAAAMAGAARVTGNEATAAAQLAKARALDPEVAGELEAAVLADPQAALAEALERARAAEERLRALREE
- binding in a display sort: binds (active)

B4: design_391_ca6baf5d-2451-47ba-bffc-fc886679966a_2026_dldesign_0_cycle1_af2pred (protein)
chain: AAKEALEKAKEKAEEIKAIADDVAKKAAAGTITPEEVAAALAKAIELAKEASEYLKEVPEAEAEEIAREVNAAMAKLNKAAVKALA
- binding in a display sort: not found

B5: design_486_d4f32670-1303-4d79-8413-1b14cb3eff50_760_dldesign_0_cycle1_af2pred (protein)
chain: EAEEAARRARELAERARAARDAGLADPAKANEALGVALDAMRELAEIAERYPEVAEVAREAARVAAEAATALAKQAAAYYAAQRA
- binding in a display sort: not found

B6: design_391_ca6baf5d-2451-47ba-bffc-fc886679966a_2338_dldesign_0_cycle1_af2pred (protein)
chain: AEAAKQAALNTAGILAATVGAEAAAAAGLEAITVYGASIGDVLKATTTIASATSPQARANATRAVALISRALIAS
- binding in a display sort: not found

B7: design_486_d4f32670-1303-4d79-8413-1b14cb3eff50_34_dldesign_0_cycle1_af2pred (protein)
chain: AAEKAIKVLEEAKKEAAKDPGDGKAAIEAIEKAIEAVKANPNNAGIGQAMVILAEAAAKASPKTRAVLSKAIAELSQVAI
- binding in a display sort: not found

B8: design_486_d4f32670-1303-4d79-8413-1b14cb3eff50_402_dldesign_0_cycle1_af2pred (protein)
chain: ADEEKVKQAKKLAEEALRLAKEDPEKAKKKLEEAAKLAAASPAALEILLSVAGELYRINPEVGKAARQAFATAATAIV
- binding in a display sort: not found

B9: design_486_d4f32670-1303-4d79-8413-1b14cb3eff50_565_dldesign_0_cycle1_af2pred (protein)
chain: MTEEELIQRTADANVRQVRRVAVEEGLEAGRRQLELNVKSLESVGATEIAAEMERRAEAALAEAAAELARRAAE
- binding in a display sort: not found

B10: design_486_d4f32670-1303-4d79-8413-1b14cb3eff50_30_dldesign_0_cycle1_af2pred (protein)
chain: AAAARAKAGVYTGEGFEKVREGERLRREGDPRAVEEYEEAAKLFEKAAEYYAQVNPGAAAGVAAMAKQVRERAEEYREEL
- binding in a display sort: not found

B11: design_486_d4f32670-1303-4d79-8413-1b14cb3eff50_819_dldesign_0_cycle1_af2pred (protein)
chain: SLEELRRKAVRKAQEAMATASKVAIAAKAAGDAATAAKANELLVKAQEALKEAVEGKNVEEALRRAEELLEEAKKLAKE
- binding in a display sort: not found

B12: design_391_ca6baf5d-2451-47ba-bffc-fc886679966a_1764_dldesign_0_cycle1_af2pred (protein)
chain: DPLEEALKEFEEALKLARELAEAVAALNPEEGERAREAIKEAEKRAKEALKLSPEEAAKAIREIRNELMRRVMREGARALAAA
- binding in a display sort: not found

B13: design_486_d4f32670-1303-4d79-8413-1b14cb3eff50_721_dldesign_0_cycle1_af2pred (protein)
chain: MNLYESTLLVAEGAIQTAQQAAELATDPAIKAQAKELKERAQEIRDRVKARGTATNEEGQEAVRLLNQASKLLAQAK
- binding in a display sort: not found

B14: design_391_ca6baf5d-2451-47ba-bffc-fc886679966a_1909_dldesign_0_cycle1_af2pred (protein)
chain: VGLAKAAELAVESAKQAVEQAEALAKAGKDPKQALALTDQAKLAADTAKAIAKQVEKEDPEKGKKLKEEAEKVKKKAEEVEKKIK
- binding in a display sort: not found

B15: design_391_ca6baf5d-2451-47ba-bffc-fc886679966a_2255_dldesign_0_cycle1_af2pred (protein)
chain: DPLLAAARAVAAAALAAVRDGAARGAEAAEQALTFALNLLAAQARRAERELAGDPALRARVLAILDAARAEVRALGEALIAAAR
- binding in a display sort: not found

B16: design_486_d4f32670-1303-4d79-8413-1b14cb3eff50_521_dldesign_0_cycle1_af2pred (protein)
chain: DAAALAARTARAIRDQAVRTVAAEEGPEAAEIARAAGEAVLAGDFEEGRRLAERVGRARAFVLSNVESIALLVEG
- binding in a display sort: not found

B17: design_391_ca6baf5d-2451-47ba-bffc-fc886679966a_1932_dldesign_0_cycle1_af2pred (protein)
chain: AQANAELTLRTLEAAGRAALALARASDAETAARILDAFRKTSAVLIESGAAAGPEAAKKVKELADKYLAELEAIVAAKAAEAA
- binding in a display sort: not found

B18: design_391_ca6baf5d-2451-47ba-bffc-fc886679966a_1760_dldesign_0_cycle1_af2pred (protein)
chain: KEETQRVMVEATRVINRVAALVIAHPELTEAAALIQQALALLEQAKELLEAGEEEKALELAKQALELAKKALEIAESAL
- binding in a display sort: not found

B19: design_486_d4f32670-1303-4d79-8413-1b14cb3eff50_300_dldesign_0_cycle1_af2pred (protein)
chain: SELDEELLERAKRLLETAKAAGAAGDKETVQQALGEAVELAAEAQRHRDVVSEETWQAIQQALNTAAQHAIAL
- binding in a display sort: not found

B20: design_486_d4f32670-1303-4d79-8413-1b14cb3eff50_394_dldesign_0_cycle1_af2pred (protein)
chain: AEANVALGKRMLEAGKKLAEETKELAKKAKKGEDKEGAKEAAKVALAFAETLELVAEGVPEIAEELKKAAKELKEAAEKALKAAKAA
- binding in a display sort: not found

B21: design_486_d4f32670-1303-4d79-8413-1b14cb3eff50_798_dldesign_0_cycle1_af2pred (protein)
chain: GVQALAAATLEAMELAKKIGANEAVRNLGAALAVAGTRHPELAPEFTKRVEELLKLAKEAAKGDKEEAAKLVAEEARKLRDAALAA
- binding in a display sort: not found

B22: design_486_d4f32670-1303-4d79-8413-1b14cb3eff50_194_dldesign_0_cycle1_af2pred (protein)
chain: GVEEAYDVAKALAEQAIKANAADPEAKKKAEEALKKAEEAYKNAPKIDPAEAAYKIMKEAAKAAKQYLAAVAK
- binding in a display sort: not found

B23: design_486_d4f32670-1303-4d79-8413-1b14cb3eff50_845_dldesign_0_cycle1_af2pred (protein)
chain: SAAEQQLQQAKGYITLANAIARDPNPTPEQLQLAKEAAQQAIKLAEQVEKAVGEKGKEVKKQAEEALAKVQALL
- binding in a display sort: not found

B24: design_391_ca6baf5d-2451-47ba-bffc-fc886679966a_2389_dldesign_0_cycle1_af2pred (protein)
chain: GKEEEAKEAVERARELAKKMIEEAEKAAKEDLGKAIEVLKKGNEELLELAEEAEELDPEAGEEIRELATQAISEAVKKMVAIQLAK
- binding in a display sort: not found

B25: design_486_d4f32670-1303-4d79-8413-1b14cb3eff50_973_dldesign_0_cycle1_af2pred (protein)
chain: DPAERAAEFRRRAEEVAAIYLAAAQANPAMAPVMAANVLATMRAWAAVWADNPAVAAAALEVGREAAARIA
- binding in a display sort: not found

B26: design_486_d4f32670-1303-4d79-8413-1b14cb3eff50_4_dldesign_0_cycle1_af2pred (protein)
chain: REEKVEEARRLAQRALNAASKAVVGITSGSLSPEEIQALIDEATEALERAKELAPYATPAVREAIELAEALLQQAKEL
- binding in a display sort: not found

B27: design_391_ca6baf5d-2451-47ba-bffc-fc886679966a_2349_dldesign_0_cycle1_af2pred (protein)
chain: NQAKLAEVFARAQEVIKRREEVRKRAEELSEEKREKVLKLLEESTKYLQEAFRAIAKGDAENAKKYVDKAEKLVEEAEKA
- binding in a display sort: not found

B28: design_486_d4f32670-1303-4d79-8413-1b14cb3eff50_103_dldesign_0_cycle1_af2pred (protein)
chain: AEAEEFAEKAKEKAKEAVKVYAKDPEAGAAKLNALQAEAARKAIADPRYNPALAAVVEEALKANEVAKAA
- binding in a display sort: not found

B29: design_391_ca6baf5d-2451-47ba-bffc-fc886679966a_1789_dldesign_0_cycle1_af2pred (protein)
chain: DALAQAIAQIKEMGDIALALAQDALANPAIAAGAIRAAQSLVKHMLALGKAAGPEAAAVAEKEAAKVNAAIAQAKAA
- binding in a display sort: not found

B30: design_391_ca6baf5d-2451-47ba-bffc-fc886679966a_1601_dldesign_0_cycle1_af2pred (protein)
chain: STLQELVDAAKEALAAAGELYRLDPERGEALRKQVWALLIAGLRDPATAAADKAKIEALKAEAEALVAELK
- binding in a display sort: not found

B31: design_486_d4f32670-1303-4d79-8413-1b14cb3eff50_440_dldesign_0_cycle1_af2pred (protein)
chain: AGKEIAKKMGKAVAERLAKQAPSVAEEAKKAAEAIEKGDYEEAKKEAEKALEIGKKNPKEYKVVKAGVETLKVLADAIAAS
- binding in a display sort: not found

B32: design_486_d4f32670-1303-4d79-8413-1b14cb3eff50_969_dldesign_0_cycle1_af2pred (protein)
chain: AQAERDAAARKIAAAHLNHAAKVAEALAKEAKDPKVKKKLKEAAKKAKELAKEAAKGNAAEAGEKAVEAAKLLAEARRLYEEDK
- binding in a display sort: not found

B33: design_486_d4f32670-1303-4d79-8413-1b14cb3eff50_66_dldesign_0_cycle1_af2pred (protein)
chain: AEAEAAAEAAAAAARAAAAAGDFATAVAITTTFAAANPALAWRVANAALAAFSQAARDPATAAAANAAMAAVVDTLRALSS
- binding in a display sort: not found

B34: design_486_d4f32670-1303-4d79-8413-1b14cb3eff50_897_dldesign_0_cycle1_af2pred (protein)
chain: NPQGEAAVRYAEIAARARRLAEEARAAGREELAAEFQRIAEAARAALRRAVAANVAGEDRSEELVAEAERLERELEELERRFR
- binding in a display sort: not found

B35: design_391_ca6baf5d-2451-47ba-bffc-fc886679966a_2408_dldesign_0_cycle1_af2pred (protein)
chain: SAAAVAAALAAAEASVKTAERFAEEAEKAVDDPERATRLGESARQNIEVALALADDAAATDPAAAPKAAEIKKRAEEVRKRIEEVLKK
- binding in a display sort: not found

B36: design_391_ca6baf5d-2451-47ba-bffc-fc886679966a_2108_dldesign_0_cycle1_af2pred (protein)
chain: TAAAALAAAKAALATAKAAGLPARYLEMAEAALAVATSAAASGDPAHQKAALAFSSAVLAAIEAEAAKRA
- binding in a display sort: not found

B37: design_486_d4f32670-1303-4d79-8413-1b14cb3eff50_567_dldesign_0_cycle1_af2pred (protein)
chain: DTVVANALAAQLVLEAIGLAAAGNIEEALKKLREAAKVASPESAAVLEAAARTIAEEGLPPEEAVAVFNAALAVVQKNAIAAA
- binding in a display sort: not found

B38: design_486_d4f32670-1303-4d79-8413-1b14cb3eff50_788_dldesign_0_cycle1_af2pred (protein)
chain: MREEAERVRRRAEEVEELAAKASPAVAAQVRARARAARTFAEAALRSPDPELAAQAVAAAEANVEAAEQLLAADA
- binding in a display sort: not found
